Bioassay records from PubChem BioAssay.
Compounds with a hit are over-represented: about 19% of the library has one in this group of screens.
TDP1 cell CPT: growth inhibition of DT40 Tdp1-/-;hTDP1 cells with camptothecin (screen for TDP1 inhibitors) | chicken DT40 Tdp1-/-;hTDP1 cells + 20 nM CPT, ATP luminescence, 48 h | Potency, µM (titrated, usually from 46.2 µM), for inactives: at the top dose activity change, negative = growth inhibition, actives largely listed as inhibitors | 12% of 420,000 active; also: potency is read from the fitted curve at half-maximal effect; nearly all actives have a fitted effect of over 55% in size
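Chicken DT40 Tdp1-/- cells complemented with human TDP1, 400 cells/well, exposed to compounds plus 20 nM camptothecin for at least 48 h at 37 C; viability read as ATP content by CellTiter-Glo luminescence.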
uPA generation: cell surface uPA generation inhibition. cell surface uPA generation assay, qHTS. Potency, µM (doses to about 38.3 µM), for the others: at the highest dose activity change, negative = inhibition, usual class: inhibitors. 0.31% of 330,000 active; active = well fitted inhibition curve with a large enough effect; inconclusive = small, poorly fitted or top-dose-only effect; inactive = no such curve, though single readings can be large or run the other way; tested in mouse RAW 264.7 cells; also: potency is read from the fitted curve at half-maximal effect; nearly all actives have a fitted effect of over 55% in size
HT1080 IDH1KD tx: toxicity to HT-1080 IDH1 knockdown cells (counter line); Potency, µM (doses to about 46.1 µM), for the others: top-dose activity, negative = toxicity, usual class: cytotoxic; AID 686971; 2% of 360,000 active; HT-1080 IDH1 knockdown viability, ATP luminescence, 48 h;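 also: potency is read from the fitted curve at half-maximal effect; 0% = DMSO wells and -100% = cell-free medium wells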
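IDH1KD HT-1080 cells, 750/well, RPMI + 5% FBS; compound pinned after 2 h settling; 48 h, 37 °C; CellTiter-Glo luminescence; % activity normalised to DMSO and no-cell wells; curves fitted, classed by r2 and efficacy.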
TDP1 cell noCPT: qHTS for Inhibitors of human tyrosyl-DNA phosphodiesterase 1 (TDP1): qHTS in cells in absence of CPT; AID 686978, 2013; Potency, µM (titrated, usually from 46.2 µM), for the others: top-dose activity change, negative = growth inhibition, usual class: inhibitors; DT40 Tdp1-/- hTDP1 cells, no CPT, ATP luminescence, 48 h; 15% of 420,000 active; also: potency is read from the fitted curve at half-maximal effect; nearly all actives have a fitted effect of over 55% in size
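Readout: luminescence from CellTiter-Glo after 30 min in the dark at RT. Cells: DT40 Tdp1-/- with stable hTDP1, 400/well. Exposure: compounds alone, ≥48 hr, 37 °C.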
HT1080-NT tox: kills 2HG-producing HT-1080-NT fibrosarcoma cells; 1.6% of 360,000 active; AID 686970; Potency, µM (series often up to 46.1 µM), for the others: top-dose activity, negative = less viability, most hits filed as cytotoxic; HT-1080-NT fibrosarcoma viability, CellTiter-Glo ATP luminescence, 48 h;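 also: NT is the 2HG producing partner of a matched IDH1 knockdown line; potency is read from the fitted curve at half-maximal effect; 0% = DMSO-treated cells and -100% = media-only wells without cells; nearly all actives have a fitted effect of over 55% in size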
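Toxicity toward the 2HG-producing NT line was scored as %Activity, normalised to DMSO and no-cell wells, from CellTiter-Glo luminescence after 48 hours' treatment.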
IL-1B inflam inh: inflammasome signaling inhibition, IL-1 beta readout; THP-1 LPS/ATP IL-1B secretion, AlphaLISA, 16 h; hits give low values; activity change, % at 57.5 µM; 4.7% of 360,000 active; AID 743279; in the data active = activity change below about -50%; inconclusive = mostly about -30% to -49%
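Secreted IL-1B measured by AlphaLISA bead assay after 16 h compound exposure of THP-1 cells; compounds (final up to 57.5 uM) added 1 h before LPS (250 ng/mL) and ATP (1.25 mM) stimulation; lower signal means less secretion.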
An asterisk follows results filed as active; ? = inconclusive; . = no result given; [ ] = dose if it differs, or a comment. Unless noted, calls follow the shape of the dose curve; as a rule, active = well fitted curve in the direction sought with a large enough effect; inconclusive = small, poorly fitted or top-dose-only effect, or another doubt; inactive = no such curve, though single readings can be large; an effect the other way counts as inactive or inconclusive. Unless noted, % is scaled to controls: 0 for no effect and ±100 for the full control effect.

SMILES | TDP1 cell CPT | uPA generation | HT1080 IDH1KD tx | TDP1 cell noCPT | HT1080-NT tox | IL-1B inflam inh
CCCn1nc(C(=O)Nc2nnc(CC)s2)c2ccccc2c1=O | 47% | -8% | -1% | 3% | 3% | 30
CC(C)=CCC/C(C)=C/CNC(=O)CC1C[C@H](C(=O)N(C(C)C)C(C)C)[C@@]2(C)c3[nH]c4ccccc4c3CCN2C1=O (stereo partly drawn) | 16µM* | -1% | -1% | 23µM* | -1% | -17
Cc1cc(C)n2nc(-c3ccccc3)c(-c3ccccc3)c2n1 | ? | -3% | 3% | ? | 5% | 7
O=[N+]([O-])c1ccc(C[n+]2cccc3ccccc32)cc1 | ? | -3% | -6% | ? | -11% | 28
CCCC(=O)N1CCC1(C)C(=O)Nc1ccc(OC)c(OC)c1 (stereo not drawn) | -8% | . | ? | 1% | ? | 8
O=C(NCc1cccnc1)c1ccc(COc2ccc(Cl)cc2Cl)o1 | ? | 6% | -14% | ? | -4% | 44
Cc1ccc(CCNC(=O)CCn2nc(-c3ccccc3)ccc2=O)cc1 | ? | . | . | -46% | . | .
CC(=O)Nc1cc[n+](C(C)C(=O)c2ccc(Cl)cc2)cc1 (stereo not drawn) | 16µM* | 2% | -13% | 16µM* | 1% | 21
CCC(C(=O)NCCc1ccc(OC)c(OC)c1OC)n1nc(C)c2sc3ccccc3c2c1=O (stereo not drawn) | 9.2µM* | . | . | 12µM* | . | .
CCCCCCCCCCCCCCCC(=O)OC(C)C | -1% | . | . | -3% | . | .
Cc1ccc(Cn2c(SCc3ccc(C(=O)N4CCCCCC4)cc3)nc3ccncc32)cc1 | ? | . | . | 21µM* | . | .
COc1cc([C@H]2c3c(cc(OC)c(O)c3OC)C[C@@H](CO)[C@@H]2CO[C@@H]2O[C@H](CO)[C@@H](O)[C@H](O)[C@H]2O)cc(OC)c1O | -4% | -8% | 2% | 1% | 3% | 3
CC(C)CC1Nc2ncnc(N3CCCCC3)c2N(Cc2ccccc2)C1=O (stereo not drawn) | 26µM* | -12% | -12% | 18µM* | ? | -15
CC(C)=CCc1c(-c2ccc(O)cc2O)oc2c3c(cc(O)c2c1=O)OC(C)(C)C=C3 | 21µM* | 15% | -28% | ? | ? | -4
CCCCCc1cccnc1 | -10% | 2% | 8% | 18% | 2% | -6
O=C(Cc1cccs1)Nc1ccccc1-c1nc2ccccc2[nH]1 | ? | -9% | ? | ? | ? | -5
OCC1(Cc2ccccc2F)CCCN(CC2CCCCC2)C1 (stereo not drawn) | 4% | 1% | 2% | ? | 3% | 8
CCN(CC)S(=O)(=O)c1cc(C(=O)Nc2nncs2)c(Cl)cc1Cl | -5% | . | ? | -4% | ? | -84*
CCOc1ccccc1CNC(=O)CCc1cn(CC)c2ccccc12 | ? | 12% | -7% | ? | -6% | 14
Cc1cccc(-n2ncc(C(=O)NCc3ccco3)c2C2CCN(C(=O)OC(C)(C)C)CC2)c1 | 16µM* | . | . | ? | . | .
CC(=O)N1CCN(c2ccc(C(N)=O)cc2[N+](=O)[O-])CC1 | -10% | -1% | -3% | -1% | -3% | 46
CC(C)c1cc(/C=C(\C#N)C(=O)NCCCc2ccccc2)cc(C(C)C)c1O | 21µM* | . | . | 21µM* | . | .
COc1ccccc1-n1c(-c2ccc(Cl)cc2)c[nH]c1=S | 23µM* | 7% | 4% | 21µM* | 8% | 24
COc1ccccc1CNC(=O)c1cc(S(=O)(=O)N2CCCCCC2)cn1C | -10% | . | . | -17% | . | .
COC(=O)[C@@H]1CCCN1Cc1ccc2c(c1)CN(Cc1ccc(OC)c(C)c1)CCO2 | -1%[9.04 µM] | . | . | -11% | . | .
SMILES | TDP1 cell CPT | uPA generation | HT1080 IDH1KD tx | TDP1 cell noCPT | HT1080-NT tox | IL-1B inflam inh
O=C(CCN1C(=O)/C(=C/c2ccccc2Cl)SC1=S)NC1CCCC1 | 8.2µM* | -2% | -2% | 9.2µM* | -3% | ?
Cc1cccc(NC(=S)N/N=C/c2cccn2Cc2ccc(F)cc2)c1 | ? | -4% | -14% | 16µM* | -20% | 7
FC(F)(F)c1cccc(Nc2cc(-c3ccccc3)nc3ncnn23)c1 | -29% | 3% | 4% | ? | 7% | -5
CN(C)S(=O)(=O)Nc1ccc(-c2cn3ccsc3n2)cc1 | ? | . | . | -23% | . | .
COc1ccccc1Cc1c(-c2cccc(Cl)c2)nc2ccc(C)cn12 | 18µM* | . | ? | 15µM* | ? | 0
Cc1ccc(C)c(-n2cc(-c3ccccc3)nc2SCC(=O)Nc2ccccc2)c1 | ? | . | . | 18µM* | . | .
Cc1ccc(N2CC(C(=O)N3CCC4(CC3)CC(=O)c3ccccc3O4)CC2=O)cc1 (stereo not drawn) | ? | -4% | -6% | 23µM* | -10% | -7
CC(=NNC(=S)N1CC2CCC(CC2)C1)c1cnccn1 | -113% | -7% | ? | -116% | ? | -107*
CN(C)c1ncnc2ccc(-c3cccc(NS(C)(=O)=O)c3)cc12 | 21µM* | . | . | 16µM* | . | .
CCc1ccc(OC(C)c2nc(-c3ccc(-n4cccc4)cc3)no2)cc1 (stereo not drawn) | -48% | . | . | ? | . | .
CCOC(=O)c1cc(-c2ccc(OC)cc2)n(CCC(=O)Nc2ccc(OC)cc2OC)c1C | 21µM* | . | . | 21µM* | . | .
O=C(NCCc1ccc(F)cc1)c1ccncc1 | ? | -8% | -6% | 2% | -3% | -12
Nc1cc(S(=O)(=O)Nc2cc(Cl)ccc2Cl)ccc1N1CCOCC1 | ? | -1% | -5% | ? | -4% | -23
O=C(/C=C/c1ccc([N+](=O)[O-])cc1)Nc1cccc(S(=O)(=O)NC2=NCCCCC2)c1 | 15µM* | -11% | -8% | 15µM* | 0% | ?
C[C@H](CO)N1C[C@H](C)[C@@H](CN(C)S(=O)(=O)c2ccccc2)Oc2c(NC(=O)NC3CCCCC3)cccc2C1=O | 18µM* | -13% | -10% | ? | -18% | -51*
CCc1nn(CC(=O)NCc2ccc(OC)cc2OC)c(=O)c2cc3c(OC)cccc3n12 | 6% | . | . | -8% | . | .
CC(/C=N/Nc1nc(C)cc(=O)[nH]1)=C\c1ccccc1 | ? | 3% | -1% | -9% | 12% | -3
